Where “and” joins values, the source holds several entries; their conditions need not be identical. Identical values can stand only once. Records with an inconclusive call do not appear. More than one record can exist for a structure, and the calls need not agree. Calls of active or inactive are those of the source. Unless noted, the call rests on the fitted dose curve.

Drawing on PubChem BioAssay (Tox21), this text covers Potency for eight molecules.

Assay [1] in a line: Nuclear factor erythroid 2-related factor 2/antioxidant responsive element (Nrf2/ARE) small molecule agonists: qHTS cell viability counter screen in human keratinocytes (AID 1919968; active means well fitted curve in the direction sought with a large enough effect in the repeat runs; an effect the other way counts as inactive or inconclusive; further: nearly all actives have a fitted effect of over 55% in size; further: potency means the concentration at half of the fitted maximal effect). The method, boiled down:
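Fluorescence read-out from CellTiter-Fluor after 1 h at 37 C. Wells held HaCaT-derived ARE-luciferase reporter cells (1,500/well) treated 23 h with DMSO-dissolved compounds. Run in the same wells as the luciferase agonist read.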
(qHTS replaces the single test concentration by a dilution series.)

The nature of assay [2]: Nuclear factor erythroid 2-related factor 2/antioxidant responsive element (Nrf2/ARE) small molecule agonists: luciferase reporter gene qHTS assay in human keratinocytes (AID 1919969). Further: nearly all actives have a fitted effect of over 35% in size. Further: potency means the concentration at half of the fitted maximal effect. In general terms: A reporter such as luciferase makes a cellular process visible.
Assay [3] concerns the target Gonadotropin-releasing hormone receptor (Homo sapiens) (UniProt P30968). As to the kind of experiment: Human gonadotropin-releasing hormone receptor (GnRHR) small molecule agonists, calcium flux assay in GnRHR-HEK293 cells (AID 1920063). Further: nearly all actives have a fitted effect of over 35% in size. The method, boiled down: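 Calcium-dye fluorescence, Ex/Em=480/540, recorded every 1 sec over 3 min after compound addition to GnRHR-HEK293 cells. Cells had been seeded 18 hours earlier and dye-loaded for 1 hour at 37 C. Fifteen concentrations, triplicates.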
On the technique in general: Calcium flux is commonly read through the fluorescence of an indicator in the cells.

Assay [4] addresses KiSS-1 receptor (Homo sapiens) (UniProt Q969F8). As to the kind of experiment: Human kisspeptin (KISS1R) small molecule agonists, calcium flux assay in KISS1R-HEK293 cells (AID 1920064; active means well fitted curve in the direction sought with a large enough effect in the repeat runs; an effect the other way counts as inactive or inconclusive). The method in brief:
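Calcium flux read-out: kinetic fluorescence at Ex/Em=480/540, 1 s intervals over 3 min, after pin-tool compound addition to dye-loaded KISS1R-HEK293 cells. Fifteen concentrations, triplicates.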

Assay [5] is described as follows: G protein-coupled receptor (GPCR) small molecule agonists, calcium flux assay: HEK293 wild type cell line counter screen (AID 1920065). The method, boiled down:
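Agonist mode; 18 h seeding at 37 C, 1 h dye load at 37 C; compounds pinned from DMSO, ATP as positive control; kinetic fluorescence 480/540 nm, 3 min, 1 s reads; 15 concentrations, triplicate.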

Assay [6] is described as follows: p53 small molecule agonists, cell-based qHTS assay with human liver microsomes (AID 1963577).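 Further: p53 response element beta-lactamase reporter cells with liver microsomes plus NADPH.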 The method, boiled down: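 p53RE-bla cells; 5 h settle, 37 C/5% CO2; cpd + HLM 0.5 mg/mL + NADPH 0.5 mg/mL (final); 16 h 37 C; LiveBLAzer 2 h RT dark; fluorescence readout.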
Assay [7] can be described thus: p53 small molecule agonists, cell-based qHTS assay with rat liver microsomes (AID 1963578). The method in brief: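 Rat liver microsome activation: microsomes 0.5 mg/mL, NADPH 0.5 mg/mL final; p53RE-bla cells, 16 h 37 C; LiveBLAzer readout, 2 h RT dark.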
Assay [8] in a line: p53 small molecule agonists, cell-based qHTS assay with human liver microsomes: qHTS cell viability counter screen (AID 1963579). Further: nearly all actives have a fitted effect of over 45% in size. The method, boiled down: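 Luminescent CellTiter-Glo read-out, 30 min at room temperature, gauged cytotoxicity in p53RE-bla cells exposed 16 h at 37 C to DMSO-dissolved compounds with metabolic activation by human liver microsomes and NADPH, each 0.5 mg/mL final.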

A short description of assay [9]: p53 small molecule agonists, cell-based qHTS assay with rat liver microsomes: qHTS cell viability counter screen (AID 1963580). Further: nearly all actives have a fitted effect of over 45% in size. The method in brief: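 Rat liver microsome (0.5 mg/mL final) and NADPH (0.5 mg/mL final) co-incubation with compounds for 16 h at 37 C on HCT-116 p53RE-bla cells; cytotoxicity taken from intracellular ATP luminescence.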
The target of assay [10] is Beta-2 adrenergic receptor (Homo sapiens) (UniProt P07550). As to the kind of experiment: Adrenergic beta2 receptor (ADRB2) small molecule antagonists, cell-based qHTS assay (AID 1963592). Further: series mostly up to about 92 µM; nearly all actives have a fitted effect of over 50% in size. The method, boiled down:
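Assay format: CHO-ADRB2 cells, 18-20hr seeding at 37C/5% CO2, then compound plus 1nM isoproterenol agonist mix for 0.5hr RT. Homogeneous time-resolved fluorescence cAMP detection after 1hr, expressed as 665/615 nm ratio.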

Assay [11] deals with D(2) dopamine receptor (Homo sapiens) (UniProt P14416). As to the kind of experiment: Dopamine D2 receptor (DRD2) small molecule agonists, cell-based qHTS assay (AID 1963594). Further: nearly all actives have a fitted effect of over 35% in size. The method, boiled down: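 cAMP accumulation in DRD2-HEK293 cells measured by HTRF after 1 h detection; compounds added 10 min before NKH477 (200nM […]) forskolin-analogue stimulation, 30 min at room temperature, with Ro20-1724 present at 0.1 mM final.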
Sequence of D(2) dopamine receptor (Homo sapiens) (P14416 whole entry, looked up): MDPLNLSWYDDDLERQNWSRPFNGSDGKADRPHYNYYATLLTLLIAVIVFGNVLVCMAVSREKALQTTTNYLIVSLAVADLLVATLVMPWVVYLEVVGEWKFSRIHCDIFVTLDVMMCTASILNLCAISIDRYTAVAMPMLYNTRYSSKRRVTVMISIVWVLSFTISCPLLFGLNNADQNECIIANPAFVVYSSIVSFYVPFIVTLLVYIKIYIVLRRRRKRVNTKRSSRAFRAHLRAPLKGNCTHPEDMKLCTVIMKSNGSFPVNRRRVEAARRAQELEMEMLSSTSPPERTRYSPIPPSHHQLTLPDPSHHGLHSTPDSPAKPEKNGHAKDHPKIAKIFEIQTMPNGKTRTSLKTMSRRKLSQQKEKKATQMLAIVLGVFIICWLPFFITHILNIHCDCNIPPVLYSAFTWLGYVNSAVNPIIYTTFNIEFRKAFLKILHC

Assay [12] is described as follows: p53 small molecule agonists, cell-based qHTS assay (AID 1963582; active means well fitted activation curve with a large enough effect in the signal ratio in the repeat runs, not every such curve was filed as active; the % refers to the signal ratio). The method, boiled down:
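Fluorescence intensity read-out of a beta-lactamase reporter under a p53 response element. Cells were exposed to DMSO-dissolved compounds for 16 h at 37 C, then developed with FRET substrate for 2 h at RT.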

The target in assay [13] is 5-hydroxytryptamine receptor 2A (Homo sapiens) (UniProt P28223). As to the kind of experiment: 5-hydroxytryptamine receptor 2A (HTR2A) small molecule agonists, cell-based qHTS assay (AID 1963587). Further: nearly all actives have a fitted effect of over 30% in size. The method, boiled down: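 Kinetic calcium-flux fluorescence (2 min, 1 sec intervals) after compound addition in agonist mode. HTR2A-CHO cells were cultured 18 h, then dye-loaded 1 h at 37 C.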
Sequence of 5-hydroxytryptamine receptor 2A (Homo sapiens) (P28223 whole entry, looked up): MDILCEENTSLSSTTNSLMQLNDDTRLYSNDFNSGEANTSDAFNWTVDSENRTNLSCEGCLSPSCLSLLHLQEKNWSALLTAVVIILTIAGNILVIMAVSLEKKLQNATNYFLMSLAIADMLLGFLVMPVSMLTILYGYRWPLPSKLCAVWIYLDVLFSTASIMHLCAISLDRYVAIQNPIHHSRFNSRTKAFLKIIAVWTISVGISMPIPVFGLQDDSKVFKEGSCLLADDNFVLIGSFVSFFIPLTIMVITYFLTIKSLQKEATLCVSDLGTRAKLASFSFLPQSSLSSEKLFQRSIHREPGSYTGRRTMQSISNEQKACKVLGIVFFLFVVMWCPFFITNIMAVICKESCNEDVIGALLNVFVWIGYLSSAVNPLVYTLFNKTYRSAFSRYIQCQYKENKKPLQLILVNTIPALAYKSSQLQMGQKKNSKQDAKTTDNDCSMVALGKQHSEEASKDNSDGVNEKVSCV

In assay [14] the target is Muscarinic acetylcholine receptor M1 (Homo sapiens) (UniProt P11229). As to the kind of experiment: Cholinergic receptor muscarinic 1 (CHRM1) small molecule antagonists, cell-based qHTS assay (AID 1963588). Further: nearly all actives have a fitted effect of over 40% in size. Further: potency means the concentration at half of the fitted maximal effect. The method in brief:
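Compounds were tested at 15 concentrations in three independent runs. Dye-loaded CHRM1-CHO cells were exposed 5 min at room temperature before stimulation by acetylcholine added at 50nM. Intracellular calcium was read kinetically on FDSS for 3 min.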

Assay [15] shares this target. As to the kind of experiment: Cholinergic receptor muscarinic 1 (CHRM1) small molecule agonists, cell-based qHTS assay (AID 1963589). Further: nearly all actives have a fitted effect of over 35% in size. The method in brief: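 Calcium flux read-out: kinetic fluorescence at 1 sec intervals after pin-tool compound addition to dye-loaded CHRM1-CHO cells (human M1). Agonist mode; 15 concentrations tested in triplicate independent runs.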

The nature of assay [16]: cAMP Responsive Elements (CRE) small molecule agonists, cell-based qHTS assay (AID 1963590). The method, boiled down: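 Beta-lactamase reporter readout: LiveBLAzer B/G FRET substrate, 2 h at room temperature, added after 3 h compound treatment of CRE-bla HEK 293T cells at 37 C/5% CO2.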
The target of assay [17] is Beta-2 adrenergic receptor (Homo sapiens) (UniProt P07550). As to the kind of experiment: Adrenergic beta2 receptor (ADRB2) small molecule agonists, cell-based qHTS assay (AID 1963593).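 Further: CHO cells stably overexpressing human ADRB2.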 The method in brief: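 CHO cells stably over-expressing ADRB2 were plated overnight at 37C, then dosed with compounds plus a stimulation mix containing 100uM IBMX and 25uM Ro-20-1724 for 0.5hr at room temperature. cAMP was measured by HTRF competition, 1hr.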
Sequence of Beta-2 adrenergic receptor (Homo sapiens) (P07550 whole entry, looked up): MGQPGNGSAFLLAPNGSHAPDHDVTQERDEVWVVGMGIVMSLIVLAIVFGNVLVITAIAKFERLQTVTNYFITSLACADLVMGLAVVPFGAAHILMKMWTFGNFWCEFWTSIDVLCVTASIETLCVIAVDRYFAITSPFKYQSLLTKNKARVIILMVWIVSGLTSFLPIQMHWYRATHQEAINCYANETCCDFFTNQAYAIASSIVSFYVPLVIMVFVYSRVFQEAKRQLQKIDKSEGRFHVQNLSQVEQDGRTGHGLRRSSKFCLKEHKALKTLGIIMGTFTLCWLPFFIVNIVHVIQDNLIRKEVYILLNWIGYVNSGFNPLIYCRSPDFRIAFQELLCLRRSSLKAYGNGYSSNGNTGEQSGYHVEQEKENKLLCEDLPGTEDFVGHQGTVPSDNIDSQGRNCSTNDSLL

A short description of assay [18]: cAMP Responsive Elements (CRE) small molecule antagonists, cell-based qHTS assay (AID 1963591; active means well fitted inhibition curve with a large enough effect in the signal ratio in the repeat runs, not every such curve was filed as active; the % refers to the signal ratio). The method, boiled down:
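HEK293T CRE-bla; 18 h preincubation; compound pin-transfer; NKH477 0.25 uM final, 3 h, 37 C; LiveBLAzer FRET substrate 2 h RT.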

Assay [19] concerns the target D(2) dopamine receptor (Homo sapiens) (UniProt P14416). As to the kind of experiment: Dopamine D2 receptor (DRD2) small molecule antagonists, cell-based qHTS assay (AID 1963595; active means well fitted inhibition curve with a large enough effect in the signal ratio in the repeat runs, with a control signal flat; the % refers to the signal ratio). The method, boiled down: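 HEK293 cells stably expressing DRD2 were preincubated with 0.1 mM Ro20-1724, then with compound for 10 min at room temperature. Cells were stimulated with 200 nM NKH477 plus 12 nM quinpirole for 30 min, and cAMP was read by HTRF.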

Sequence of Muscarinic acetylcholine receptor M1 (Homo sapiens) (P11229 whole entry, looked up): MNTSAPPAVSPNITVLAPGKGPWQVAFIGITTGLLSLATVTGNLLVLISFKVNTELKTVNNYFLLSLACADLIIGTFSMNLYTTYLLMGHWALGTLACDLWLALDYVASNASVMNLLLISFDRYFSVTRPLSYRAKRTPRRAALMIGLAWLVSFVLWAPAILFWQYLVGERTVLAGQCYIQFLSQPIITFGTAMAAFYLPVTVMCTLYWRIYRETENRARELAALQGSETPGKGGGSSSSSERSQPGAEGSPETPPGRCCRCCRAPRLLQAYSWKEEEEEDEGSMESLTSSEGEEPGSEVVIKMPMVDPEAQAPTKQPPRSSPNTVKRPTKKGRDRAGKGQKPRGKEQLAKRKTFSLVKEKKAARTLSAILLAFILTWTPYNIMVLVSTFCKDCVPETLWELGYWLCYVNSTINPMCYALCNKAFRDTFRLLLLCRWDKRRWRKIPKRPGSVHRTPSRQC
Sequence of KiSS-1 receptor (Homo sapiens) (Q969F8 whole entry, looked up): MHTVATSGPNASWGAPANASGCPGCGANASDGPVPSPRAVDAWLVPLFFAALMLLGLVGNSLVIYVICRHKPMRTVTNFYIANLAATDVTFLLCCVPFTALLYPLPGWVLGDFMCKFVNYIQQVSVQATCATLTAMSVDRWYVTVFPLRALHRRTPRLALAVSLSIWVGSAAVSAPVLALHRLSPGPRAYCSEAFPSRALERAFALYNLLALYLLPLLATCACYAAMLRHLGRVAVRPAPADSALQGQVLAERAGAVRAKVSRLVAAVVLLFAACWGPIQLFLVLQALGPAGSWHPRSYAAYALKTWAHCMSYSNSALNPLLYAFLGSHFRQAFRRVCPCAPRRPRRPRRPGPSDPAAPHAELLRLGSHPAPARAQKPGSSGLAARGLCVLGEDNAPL
Sequence of Gonadotropin-releasing hormone receptor (Homo sapiens) (P30968 whole entry, looked up): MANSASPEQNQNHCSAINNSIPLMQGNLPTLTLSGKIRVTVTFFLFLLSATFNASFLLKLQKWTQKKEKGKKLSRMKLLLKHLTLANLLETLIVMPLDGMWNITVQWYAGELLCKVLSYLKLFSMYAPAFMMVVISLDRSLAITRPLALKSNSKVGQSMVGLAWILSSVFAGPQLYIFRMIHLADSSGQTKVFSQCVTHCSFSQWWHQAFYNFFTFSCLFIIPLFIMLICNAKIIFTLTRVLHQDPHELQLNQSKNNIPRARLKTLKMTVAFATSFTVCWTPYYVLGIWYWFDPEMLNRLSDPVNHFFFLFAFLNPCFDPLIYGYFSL

As for `Oc1ccccc1O`, the Potency result in assay [1], in assay [2], in assay [3], in assay [4], in [5] and in assay [6] was “inactive” in each case. Besides, the Potency result in assay [7], in [8], in assay [9], in assay [10] and in assay [11] was “inactive” in each case.

Consider `CCCOCCO`, for which the Potency result in [1], in [2], in [3], in assay [4], in assay [5] and in assay [6] was “inactive” throughout. Also, the Potency entry in assay [7], in assay [8], in assay [9], in [12], in assay [13] and in assay [15] was “inactive” in each case. Besides, the Potency result in assay [16], in assay [10] and in assay [17] was “inactive” each time. Moreover, the Potency result in assay [14] was “inactive and 12.5 nM (active)”.

As to `OCCc1ccccn1`, the Potency result in assay [1], in [2], in assay [3], in [4], in [5] and in assay [6] was “inactive” each time. In addition, the Potency entry in assay [7], in assay [8], in [9], in assay [12], in [13] and in [14] was “inactive” throughout. Moreover, the Potency entry in [16], in assay [10] and in [11] was “inactive” throughout.

`CCC(=O)OCc1ccc(OC)cc1`: the Potency result in assay [1], in assay [2], in assay [3], in [4], in assay [5] and in assay [6] was “inactive” throughout. The Potency entry in assay [7], in assay [8], in assay [9], in assay [12], in [13] and in assay [16] was “inactive” each time. For the same molecule, the Potency result in assay [18], in assay [10], in assay [17], in [11] and in [19] was “inactive” in each case.

`Cc1nc2ccccc2s1`: the Potency result in assay [1], in [2], in assay [3], in assay [4], in assay [5] and in assay [6] was “inactive” throughout. Moreover, the Potency result in assay [7], in assay [8], in [9], in assay [12], in assay [13] and in [15] was “inactive” throughout. In addition, the Potency result in [16], in [18], in assay [10], in assay [17] and in [11] was “inactive” throughout.

For `COc1ccccc1N=Nc1c(S(=O)(=O)O)cc2cc(S(=O)(=O)O)cc(NC(C)=O)c2c1O`, in assay [1], the Potency is 40.7 µM (active). Besides, the Potency result in [2], in assay [3], in [4], in [5], in assay [6] and in assay [7] was “inactive” throughout. Further, the Potency result in assay [8], in [9], in assay [12], in assay [13], in assay [14] and in assay [15] was “inactive” each time. For the same molecule, the Potency result in [18] is “inactive”.

In the case of `OCCN1CCNCC1`, the Potency entry in assay [1], in assay [2], in [3], in assay [4], in assay [5] and in assay [6] was “inactive” in each case. Besides, the Potency result in [7], in assay [8], in [9], in [12], in assay [13] and in assay [14] was “inactive” in each case. For the same molecule, the Potency result in assay [15], in assay [10], in assay [17], in assay [11] and in assay [19] was “inactive” each time.

With `CCCCC/C=C/C=C/C=O`, the Potency entry in assay [1], in assay [3], in assay [4], in assay [5], in assay [6] and in [7] was “inactive” each time. The Potency entry in assay [8], in assay [9], in assay [12], in assay [13], in assay [14] and in [15] was “inactive” throughout. Further, the Potency entry in assay [16], in [18], in assay [10], in assay [17], in [11] and in assay [19] was “inactive” in each case. For the same molecule, the Potency in assay [2] is 61.1 µM (active).
